Screens deposited in PubChem by National Center for Advancing Translational Sciences (NCATS).
Only some compounds are listed: those with a hit (about 10% of all), similar ones and a draw of the others.
Six1-Eya2 inh: blocks human Six1 binding to Eya2 | Q15475+O00167 | AlphaScreen GST-Six1/His-Eya2 binding, biochemical; hits give low values | activity change, % (no concentration beside the values) | hit rate 0.56% among 360,000 | AID 651725; in the data active means activity change below about -65%; inconclusive means mostly about -30% to -63%; further: on the % scale 0 is the no-effect control and ±100 the full control effect
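Six1/Eya2 binding was read as AlphaScreen signal after compounds were pinned into GST-Six1 plus His-tagged Eya2 (5X stock 250/500 nM) in pH 8.0 Tris/NaCl/TCEP buffer, beads added, then incubated 1 h, 37 C, dark.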
BAZ2B block: blocks human BAZ2B; Q9UIF8; AlphaScreen BAZ2B-H3K14Ac peptide displacement; Potency, µM (series often up to 114 µM), for the others: at the highest dose activity change, negative = inhibition, usual class: inhibitors; AID 504333; hit rate 4.4% among 360,000; further: potency means the concentration at half of the fitted maximal effect; on the % scale 0 is the no-effect control and ±100 the full control effect; nearly all actives have a fitted effect of over 60% in size
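Complex of BAZ2B and biotin-H3K14Ac (50 nM apiece) forms over 30 min at RT, then faces library compounds up to 110 uM for another 30 min; AlphaScreen beads added, 20 min dark incubation, luminescence read.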
G9a inh: inhibitors of human histone lysine methyltransferase G9a | Q96KQ7 | G9a H3K9 monomethylation, AlphaScreen, 2 h | Potency, µM (titrated, usually from 102 µM), inactives show top-dose activity, negative = inhibition, actives largely listed as inhibitors | hit rate 8.8% among 350,000 | AID 504332; further: potency means the concentration at half of the fitted maximal effect; on the % scale 0 is the no-effect control and ±100 the full control effect; nearly all actives have a fitted effect of over 75% in size
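Step 1: enzyme (final 20 nM) with compound, 15 min RT. Step 2: substrate peptide 500 nM and SAM 20 uM, 2 h RT. Step 3: anti-H3K9me1 antibody and AlphaScreen beads, 10 min, then plate read.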
CtBP-E1A inh: CtBP/E1A binding inhibition | hit rate 0.49% among 340,000 | AID 651724 | activity change, % (test concentration not listed) | AlphaScreen GST-E1A/His-CtBP binding, 1536-well; hits give low values; in the data active means activity change below about -65%; inconclusive means mostly about -30% to -63%; further: on the % scale 0 is the no-effect control and ±100 the full control effect
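AlphaScreen with 125 nM GST-E1A and 125 nM His-CtBP (5X stocks) in Tris pH 8.0, 300 mM NaCl, BSA, Tween 20, TCEP. Compounds preincubated 2 h at 37 deg C, then glutathione donor/nickel acceptor beads added for 1 h at 37 deg C in dark.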
JMJD2A Tudor: blocks the human JMJD2A Tudor domain | Potency, µM (highest dose often 114 µM), inactives show at the top dose activity change, negative = inhibition, most hits filed as inhibitors | hit rate 4.4% among 390,000 | AID 504339 | AlphaScreen JMJD2A-Tudor / H3K4me3 peptide binding | O75164; further: potency means the concentration at half of the fitted maximal effect; on the % scale 0 is the no-effect control and ±100 the full control effect; nearly all actives have a fitted effect of over 50% in size
HP1b chromo inh: inhibitors of HP1-beta chromodomain binding to methylated histone tails | P83916 | Potency, µM (doses to about 114 µM), without a hit: at the top dose activity change, negative = inhibition, hits mostly inhibitors | AlphaScreen HP1-beta / biotin-H3K9me3 peptide binding | hit rate 0.56% among 390,000; further: potency means the concentration at half of the fitted maximal effect; nearly all actives have a fitted effect of over 70% in size
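Compound inhibition of the preformed complex between 50 nM HP1-beta and 50 nM biotinylated H3K9me3 peptide was read by AlphaScreen. Buffer was PBS pH 7.4 with 0.01% Tween-20. Incubations ran 30 min at room temperature, with 10 ug/mL donor/acceptor beads.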
The depositor's hits bear a star; ? = inconclusive; nt = not tested or not shown; [ ] = another dose, or the depositor's remark. Unless noted, the call rests on the fitted dose curve; in most records, active means well fitted inhibition curve with a large enough effect; inconclusive means small, poorly fitted or top-dose-only effect; inactive means no such curve, though single readings can be large or run the other way.

SMILES | Six1-Eya2 inh | BAZ2B block | G9a inh | CtBP-E1A inh | JMJD2A Tudor | HP1b chromo inh
Cc1ccc(-n2nc3c(N4CCC(C(=O)NCCc5ccco5)CC4)nnc(C)c3c2C)cc1 | -7.3 | -19.9% | -1.6% | -6.6 | -24.3% | 13.2%
CCN1CCC(N(Cc2ccc3c(c2)OCO3)C(=O)Nc2cc(Cl)ccc2C(=O)OC)CC1 | nt | -26.4% | 0.1%[59 µM] | nt | -26.7% | -2.0%
Cc1ccc(N=c2ssnc2Cl)cc1 | 7.2 | 44.7µM* | 1.58µM* | 10.1 | 31.6µM* | 15.8µM*
Cc1cc(C)c(S(=O)(=O)N(C)CC(=O)N2CCCC2)c(C)c1 | 8.8 | nt | nt | 7.9 | nt | nt
CCC(Sc1nncn1C)C(=O)Nc1cc(C)on1 (stereo not given) | -1.3 | 0.0% | 16.8% | 5.3 | -4.2% | 35.8%
O=C(O)C(SC(C(=O)O)c1ccccc1)c1ccccc1 (stereo not given) | 12.1 | nt | nt | -6.5 | 56.2µM* | 10.5%
COc1cccc(-c2cc(NC(C)=O)c3ncc(-c4ccc(OC)c(OC)c4)n3c2)c1 | -15.6 | nt | nt | -23.8 | nt | nt
COc1ccc(/C=C(\C#N)C(=O)Nc2cccc3ncccc23)cc1OC | -18.6 | -28.4% | ? | nt | -3.7% | 12.0%
COC(=O)Cn1cccc1C(=O)c1ccccc1 | 0.8 | -22.7% | -7.5% | 1.9 | -5.1% | 24.7%
CC(=O)N1c2ccccc2Sc2ccc3ccccc3c21 | -6.3 | nt | nt | 4.5 | nt | nt
COc1ccc(C(=O)c2c(N)c(C(=O)Nc3cccc(OC)c3)c3ccccn23)cc1 | nt | 0.0% | 28.2µM* | nt | -22.1% | 5.9%
c1cncc(-c2cncnc2NC2CCNCC2)c1 | nt | nt | -0.1%[0.501 µM] | nt | nt | nt
CCOC(=O)N1CCN(C(=O)c2ccc3c(=O)n(CC4CCCO4)c(=S)[nH]c3c2)CC1 (stereo not given) | -0.1 | -26.1% | 39.8µM* | 2.0 | 50.1µM* | 62.1%
CC1(C)C(=O)N(c2ccccc2Cl)C(=O)c2ccccc21 | 2.5 | 7.3% | 79.4µM* | 9.8 | 1.7% | 37.6%
COc1cc2c(cc1O)CCC1C2CC[C@]2(C)[C@@H](O)CC[C@@H]12 (stereo not given in full) | nt | nt | 39.8µM* | nt | nt | nt
CC(=O)Nc1ccc2nc(CN3CCC(CO)(CCc4ccccc4)CC3)ccc2c1 | -8.8 | -33.2% | -39.1% | -4.2 | 31.6µM* | 9.6%
O=C(CCCOc1cccc(Br)c1)NCCOc1ccccc1 | 3.5 | 41.2% | 86.7% | 0.3 | 52.8% | 56.3%
NC(=S)c1ccc[n+]([C@@H]2O[C@@H](COP(=O)([O-])OP(=O)(O)OC[C@H]3O[C@@H](n4cnc5c(N)ncnc54)[C@H](OP(=O)(O)O)[C@H]3O)C(O)C2O)c1 (stereo not given in full) | nt | nt | 17.8µM* | nt | nt | nt
CC(C)c1ccc(NC2CCCN(C(=O)c3cccs3)C2)cc1 (stereo not given) | -22.6 | ? | 50.1µM* | -13.5 | -32.2% | -9.0%
CCNC(=S)Nc1cc2oc3ccccc3c2cc1OC | -12.9 | 25.6% | 25.1µM* | -2.9 | ? | 10.4%
CCCC(=O)Nc1cc(OC)c(OC)cc1C(=O)O | 1.1 | 1.6% | 4.5%[59 µM] | -1.4 | 5.0% | 31.1%
Cc1ccc(CN(Cc2cc3cccc(C)c3[nH]c2=O)C(=S)NCCCN(C)C)cc1 | -12.4 | ? | -27.4% | -6.3 | -31.6% | -6.7%
Cc1cc(C)n(CC(=O)NC2C(=O)N3C(C(=O)O)=C(CSc4nnc(C)s4)CSC23)n1 (stereo not given) | -12.2 | 70.8µM* | 39.8µM* | 8.9 | 25.1µM* | 7.0%
CCCn1c(-c2nonc2N)nc2ccccc21 | 3.8 | 10.4% | 1.6%[59 µM] | 2.6 | 14.2%[57.1 µM] | 34.9%
CCCc1nnc(SCC(=O)Nc2ccc(NC(C)=O)cc2)n1-n1cccc1 | -2.8 | 13.1% | 1.9%[0.501 µM] | 3.5 | 0.0% | 20.3%
Oc1ccc2ccccc2c1/C=N/n1cnnc1 | -2.3 | -2.5% | 31.6µM* | -0.8 | -1.1% | 20.2%
